Bioassay records: PubChem, National Center for Advancing Translational Sciences (NCATS)
In the library only some 14% were active in any assay of this set; here they are far more common.
Pf growth 48h: Primary qHTS for delayed death inhibitors of the malarial parasite plastid, 48 hour incubation; P. falciparum luciferase growth in erythrocytes, 48 h; Potency, µM (series often up to 28.7 µM), inactives show at the top dose activity change, negative = inhibition, actives largely listed as inhibitors; 310,000 tested, 5.9% active; also: potency is read from the fitted curve at half-maximal effect
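Luminescence readout; reporter = integrated firefly luciferase in P. falciparum. RBC culture at 2% hematocrit, 0.1% parasitemia final, 37 C/5% CO2; decreased signal taken as growth inhibition.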
Sm TGR inh: qHTS Assay for the Inhibitors of Schistosoma Mansoni Peroxiredoxins; purified TGR, DTNB reduction, TNB absorbance 405 nm; Potency, µM (top dose mostly 114 µM), without a hit: at the top dose activity change, negative = inhibition, usual class: inhibitors; AID 485364, 2010; 360,000 tested, 3% active; Schistosoma mansoni thioredoxin glutathione reductase (TGR), Q962Y6; also: potency is read from the fitted curve at half-maximal effect; nearly all actives have a fitted effect of over 60% in size
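Kinetic colorimetric format: TGR-catalysed, NADPH-driven DTNB reduction monitored via TNB absorbance. Enzyme dispensed at 20 nM; compound exposure 15 min at room temperature before reaction start.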
Pf growth 96h: Primary qHTS for delayed death inhibitors of the malarial parasite plastid, 96 hour incubation. P. falciparum luciferase reporter growth, 96 h. Potency, µM (doses to about 28.7 µM), inactives show top-dose activity change, negative = inhibition, hits mostly inhibitors. 320,000 tested, 6.9% active. AID 504834, 2011; also: potency is read from the fitted curve at half-maximal effect
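P. falciparum expressing integrated firefly luciferase grown in erythrocytes (2% hematocrit, 0.05% parasitemia final) with compounds for 96 hours at 37 C, 5% CO2. Growth inhibition read as loss of luminescence after adding luciferase detection reagent.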
HCMV antiviral: qHTS Assay for inhibitors of the human cytomegalovirus (HCMV) | HFF cells, HCMV-luciferase reporter, 72 h; active compounds read low | activity change, negative = inhibition, % at 57.5 µM | 410,000 tested, 4.5% active | AID 1259415, 2018; in the data active = activity change below about -60%; inconclusive = no clear call, values can overlap the other calls; inactive = above about -39%
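Luciferase read-out from HCMV-luciferase-infected HFFs (MOI 1 PFU/cell) 72 h post infection at 37C; compounds added after 16 h cell attachment; activity normalized between buffer-only basal and Salinomycin (10uM) inhibitor controls.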
Giardia FBPA inh: qHTS Assay for Inhibitors of Fructose-1,6-bisphosphate Aldolase from Giardia Lamblia; Potency, µM (top dose mostly 59.6 µM), for the others: top-dose activity, negative = inhibition, hits mostly inhibitors; A8B2U2; AID 2451, 2010; purified Giardia FBPA; 290,000 tested, 0.71% active; also: potency is read from the fitted curve at half-maximal effect; nearly all actives have a fitted effect of over 55% in size
Target sequence (A8B2U2 whole entry, looked up): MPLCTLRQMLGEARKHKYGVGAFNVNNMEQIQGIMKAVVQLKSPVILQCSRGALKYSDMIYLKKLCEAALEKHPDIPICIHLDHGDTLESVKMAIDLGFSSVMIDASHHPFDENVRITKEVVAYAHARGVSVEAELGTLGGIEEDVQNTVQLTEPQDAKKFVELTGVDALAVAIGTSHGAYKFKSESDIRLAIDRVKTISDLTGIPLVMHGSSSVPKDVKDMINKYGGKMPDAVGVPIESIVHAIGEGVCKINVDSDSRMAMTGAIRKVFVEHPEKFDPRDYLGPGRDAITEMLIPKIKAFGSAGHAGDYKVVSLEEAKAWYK
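40 nM FBPA preincubated 10 min at RT with compound (up to 57.5 uM final), then substrate plus GAPDH/TPI/NAD/arsenate coupling and diaphorase/resazurin added. Fluorescence read after 20 min at RT, 525/598 nm.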
The depositor's hits bear a star; ? = inconclusive; / = not tested or not shown. Unless noted, calls follow the shape of the dose curve; as a rule, active = well fitted curve in the direction sought with a large enough effect; inconclusive = small, poorly fitted or top-dose-only effect, or another doubt; inactive = no such curve, though single readings can be large; an effect the other way counts as inactive or inconclusive. % is scaled to controls: 0 for no effect and ±100 for the full control effect.

SMILES | Pf growth 48h | Sm TGR inh | Pf growth 96h | HCMV antiviral | Giardia FBPA inh
O=C(CSc1ccc2nnc(-c3ccccn3)n2n1)Nc1ccc(F)cc1 | 26% | -9% | 50% | 35 | /
Cc1c(C(=O)N2CCC(N3CCSCC3)CC2)oc2c(F)cccc12 | -5% | 4% | ? | -19 | /
CCN(CC)C(=O)Cn1c(=O)c2ccccc2n2c(=S)sc(-c3cccc(C)c3)c12 | ? | -12% | 2.1µM* | -31 | 6%
Cc1ccc(C)c(NC(=O)CSc2c3c(nc4ccc(Cl)cc24)CCCC3)c1 | / | 1% | / | -74* | /
CCOc1ccccc1C(=O)Oc1c(Sc2ccccc2)c(C)nn1C(C)(C)C | / | 0% | / | 19 | /
CCCCCCCCN1C(=O)[C@H](CC(=O)NCCC(C)C)C[C@@]2(C(=O)OC)CCCCC=C12 | / | / | / | 14 | /
OC(c1ccc(F)cc1)(C1CCCCC1)C(CN1CCOCC1)c1ccccc1 (stereo unspecified) | ? | 89µM* | ? | ? | -17%
O=C(O)CC1S/C(=N/N=C/C=C/c2ccccc2)NC1=O (stereo unspecified) | -5% | -5% | 16% | 26 | 7%
COc1ccc(-c2nc3cnc(N4CCN(C)CC4)nc3n(Cc3cccc(OC)c3)c2=O)cc1 | / | / | / | / | -7%
O=[N+]([O-])c1ccc2cn(-c3ccccc3)nc2c1 | 253% | 1% | 323% | -68* | -5%
Cc1cccc(Nc2nnc(-c3ccc(N4CCOCC4)c([N+](=O)[O-])c3)c3ccccc23)c1 | 12µM* | 3% | ? | -68* | -4%
O=[N+]([O-])c1cccc(CN2CC=C(c3ccc(F)cc3)CC2)c1 | -6% | 30% | 10µM* | -12 | ?
COc1ccc(CCNS(=O)(=O)c2cc3c4c(c2)CC(=O)N4CCC3)cc1 | 9.3µM* | 6% | -6% | 30 | /
COc1ccc(-c2ccc(=N)n(CCCC(=O)O)n2)cc1 | / | / | / | / | 1%
CC1CCN(S(=O)(=O)c2ccc3c(c2)N(CC(=O)NCc2ccccc2Cl)C(=O)CS3)CC1 | / | -1% | / | -9 | /
OC(CNCCc1ccc(C(F)(F)F)cc1)COC(c1ccccc1)c1ccccc1 (stereo unspecified) | / | 2% | 3.7µM* | -23 | ?
Cc1ccc(Nc2nnc(-c3ccc(C)c(S(=O)(=O)N4CCOCC4)c3)c3ccccc23)c(C)c1 | / | 2% | / | -66* | /
COc1cc(/C=C2\COC/C(=C\c3ccc(O)c(OC)c3)C2=O)ccc1O | 10µM* | 50µM* | ? | -99* | ?
O=C(OC1CO[C@H]2O[C@@H]1[C@H](OC(=O)c1ccccc1)[C@H]2OC(=O)c1ccccc1)c1ccccc1 (stereo partly specified) | / | / | / | 41 | /
O=C1NC(=Nc2ccccc2)S/C1=C\c1ccccc1 | -21% | -2% | 0% | -86* | -15%
CC(C)C[C@@H](CN1CCCC1CN1C(=S)NC[C@@H]1Cc1ccccc1)N1C[C@H](Cc2ccccc2)N(CC2CCCCC2)C1=S (stereo partly specified) | / | / | / | -10 | /
CCOC(=O)CNC(=O)N1CCC(CCOc2ccccc2)(C(=O)OCC)CC1 | 6% | 0% | 8.3µM* | 52 | 14%
CCN(CC)S(=O)(=O)c1ccc(NC(=O)COC(=O)CNS(=O)(=O)/C=C/c2ccccc2)cc1 | -7% | -20% | 8% | -14 | 2%
COCCN(C(=O)C1CC(=O)N(Cc2ccccc2)C1)c1nc(-c2ccc([N+](=O)[O-])cc2)cs1 (stereo unspecified) | 13µM* | 0% | ? | ? | /
Cc1ccccc1Cn1nnc2c(=O)[nH]c(C3CCCN(C(=O)c4ccc(C(C)(C)C)cc4)C3)nc21 (stereo unspecified) | / | 1% | / | 9 | /
COC(=O)Cn1c(C(=O)N2CCCC2)cc2c1C[C@H]1CN(C(=O)c3ccccc3)[C@@](Cc3ccc(F)cc3)(C(=O)OC)[C@@H]21 | 5.2µM* | -21% | 8.3µM* | ? | 1%
Cc1cc(N2CCCC2)nc2ccccc12 | -10% | / | 0% | -39 | 7%
CC1CCCCc2cc(O)ccc2OC(=O)CC1 (stereo unspecified) | / | / | / | -11 | /
